# Over roughly 1,800 sequences, “median log2 fold change of GCK-ALFA target abundance (FLAG IP / Myc IP barcode read proportion)” has its median near 0.14; the lowest 2% begin near -0.84. Shown is part of a subset that was picked to be rich in the lowest values.
# T1: TRAF2, Q12933
# T1 chain: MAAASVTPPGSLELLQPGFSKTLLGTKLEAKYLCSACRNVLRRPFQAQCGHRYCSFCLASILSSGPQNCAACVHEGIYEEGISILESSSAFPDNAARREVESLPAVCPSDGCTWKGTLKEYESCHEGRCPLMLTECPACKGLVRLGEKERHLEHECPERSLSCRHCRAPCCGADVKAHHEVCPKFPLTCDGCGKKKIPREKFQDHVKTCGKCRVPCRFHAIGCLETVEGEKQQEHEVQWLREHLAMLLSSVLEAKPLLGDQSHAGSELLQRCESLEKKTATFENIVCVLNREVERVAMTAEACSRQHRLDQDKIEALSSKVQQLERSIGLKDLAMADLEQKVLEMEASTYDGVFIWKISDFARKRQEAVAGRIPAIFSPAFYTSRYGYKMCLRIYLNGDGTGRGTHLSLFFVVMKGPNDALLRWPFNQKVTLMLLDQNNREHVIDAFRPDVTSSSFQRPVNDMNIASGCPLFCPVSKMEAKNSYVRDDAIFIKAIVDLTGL
# B1: traf2_out_18_167_1822 (protein)
# chain: SAETEAEIERLTDELVRVSEIRRLALLALEALRTDPAAADAARDALIAALNEVPEFRPDAAALRAAPRAELPALLERIAERAQRRAQELYERREELKKKQ
# B2: traf2_out_3_89_2308 (protein)
# chain: MEERKKTIEEMEKQMEAYVKGFEKSAKFVAKQMLADGMSLDTLRGVLEAAKSALLEVLRETAKERGLSEEEIEKLLKKAEEELNKVVDEVVADAAAKRAA
# B3: traf2_out_6_156_2410 (protein)
# chain: MVDAIFKEALEKIEKEIKKLSEASEEKKIKYISNIAGTVYRALQQLRDAGASLAEIEAFAKKLKAEIEKKLKEAGLPEDTINLVLSSINAVFDVAIADAK
# B4: traf2_out_13_95_1152 (protein)
# chain: SKELAEKINQIADDMLDQVEAKLQALLEKMKAAGKGVEEVQKALDLARYRSVNEAIALLEELSKKYPEFKELFDATIKEIKAIIREAGRKVAELIKEEEA
# B5: traf2_out_11_131_656 (protein)
# chain: MDAVAMAESAAERVDERLEIAKTLSPEERLRLARQSLDSLEALAEYLKEHVKEMSKEDVEKAAKILRESAEKILEFSPEVEEEAKEVEEAIKKLLEAAKA
# B6: traf2_out_20_38_2032 (protein)
# chain: SEEEEEERRLEEAIEVANEAYDRYTARFEEWQAAGKTVEEIAEETKKEVKELLEKAGLEEEAKILIEDIDLALSSPDAVRLLVRILARAEALVWQKEKEK
# B7: traf2_out_19_16_1989 (protein)
# chain: SKEEAEKLKKEMNKYLDEALELAKEAVENLDELSREELMDKLVEISELMRKAKELLQKYLELNKDDEEERKKVTEEFDKKYDEIMKLMTIIVKKIEELLK
# B8: traf2_out_11_155_670 (protein)
# chain: SEKQKLNNELVNELTEIADELKEKVEKILKEAAAAHPEHAEELAAVIASGKTLSGRSFARLAAQKFRELGLEEEAKKVEELLEEAQKKMNEVVKKYEEKL
# B9: traf2_out_3_89_2310 (protein)
# chain: GAERERTIEEMRREMERYIRGFRKSAERVAKEMLEDGMSLETLRGVLEAAKSALLEVLRERMRERGLSEEEIEELLEEAGRELDKVVEEVVAEAEERRKA
# B10: traf2_out_17_162_1600 (protein)
# chain: SELEKFKEKIEKELEELEKERKELEKKLKEIDSLSKEELTDLLVEASEKRRKALELLEKLEENKEKLDKEFYEKYKKRAEEIAEEFQRIANEIMKKLEEK
# B11: traf2_out_20_38_2010 (protein)
# chain: SEEEKEKEKLEKLVEVANEAYDKYSAEFEKWKAEGKTVEEIAEEVKKRVKEKLSAAGLEEEAKILIEDIDLALSSPNAWRLLVRTLARADALVKQKELNK
# B12: traf2_out_17_162_1551 (protein)
# chain: SALEEELERLEEELRRLEEELERLKKELENLEKKSKEELTDLLVEASEARRRARELAERLRELEPLIGEERAGELRERAEEIAEELQRIANKIYKELEKK
# B13: traf2_out_20_38_2037 (protein)
# chain: SEEEEEEKKLQEVIDVANEALDKYEKKIAEWKAEGKTVEEIAEAAKEEVRRLLEEVGLEEEAEILVEDIDRALSSPDAERLIARILARAVALVKQKELNK
# B14: traf2_out_11_169_882 (protein)
# chain: EEKEKNRKFNDFALELNDKAKKELLAFAEELAKKLGLDVAEVKAIFEANKNSSLSALAAALIEYFRSKGHEDAAAAVLAKYEELQEKINKEGTKKLKELE
# B15: traf2_out_17_178_1712 (protein)
# chain: SKEEARKEISAATDEMIDLAEAAATRLLEIARKEGSLSPEELAELERARRLGSARTTLALMERAIPKSKSAEEVQAILDEFRKRYAELSKKIAEALEKYE
# B16: traf2_out_20_38_2005 (protein)
# chain: SEEEEEERRLKIIIEAANEELDRWEKEIEELKAEGKTVEEIAERAKEEVRRLLTAAGLEEEAEELIAEIDLVLDSPDALDAIARILARAKALVVQKELNK
# B17: traf2_out_20_3_2071 (protein)
# chain: KELEEEAERELERALELLKRAAELADEETAKRLEELIKRLKASRELSVDDRLVVVSEVRREVLELAEEAKAAGKEELAKELEEAAEALNRAAQLLYDILQ
# B18: traf2_out_13_95_1038 (protein)
# chain: SKELAEKIMEIADEMEERSLALLEAAKEELADDPEAVAVLTEAKRLAETKGISEALHLLREASAANPEHAARFDALIEELEAIRREAGRKVAKLIKEEEE
# B19: traf2_out_15_48_1367 (protein)
# chain: DAAAYRAAMNAAADRIIATKDEVKKEVKELAKVASPEVKKKLNEVAKLIEAGAGSQEIIAALKEAAKVASPELKAKLEELAERLRAARREASAIAAAMAK
# B20: traf2_out_13_95_1077 (protein)
# chain: SKETNEKIMEIADEMLDKVNEVLEELAEKVKDDPEMKAKVEEALHLATHRGINEAIHLLKKLAEENEEYKELLEEAIKKLEEIKEKAGKEVAKLLKEEEE
# B21: traf2_out_13_95_1157 (protein)
# chain: SAELAKKIMEIADEMLDRSLAVLDALLAKAKAAGKLEAEVAEARHLAETRSINEAIAKLRELAKAHPEFKAELDAAIAELEALRREAGRKVAELIKEEEE
# B22: traf2_out_17_162_1532 (protein)
# chain: SELEERLRELEEELRELEKRLEELEKELENLENMSKEELSDLLVEASEARRRALELAEELRELRSEIGEERAEELIRRAEEIAERLQRIANKIYEELEKK
# B23: traf2_out_17_162_1548 (protein)
# chain: GELEERLKELEEELEELERRAEELESLLPELPKLSKEELTDLLVEASEARRRARRLAEEIEKLKEEIGEERAEELRERAEEIAERLQRIANAIYKELEKK
# B24: traf2_out_17_162_1490 (protein)
# chain: EELEERLRELERRLEELERRLKELEEKLKNIDKLSKEELTDLLVEASEAKREARRLAEELRELRERTGREELEELIRRAEEIAERLQRIANIIYKELEKK
# B25: traf2_out_18_3_1898 (protein)
# chain: SEEKLKEISEKIDEIIDEVTAKAREVLDWLEKNKPEVKERIAALRADLEAGAGPFGILRELARLAKEAGEEEKAKEIEEFLKEKSKELQELVDEYLELRA
# B26: traf2_out_13_95_1133 (protein)
# chain: SAETAKKIMEIADKMLDEVEKILEELLKIFEKKGIGVEEIKEALYLARHQSINEAIAKLEELSKKYPEFKEELDKAIEEIKALREKAGKEVAEILKKEKE
# B27: traf2_out_1_27_1000 (protein)
# chain: STEEERELLRRANREIGRASPEEQVEIIKRTLREALERGIDSPEHIAVVLILMLGDEETRERAIEAAREVLREAGISEEAIERMERRVRSGWERLDRLLA
# B28: traf2_out_11_169_815 (protein)
# chain: EEAEKNRKINDFALELNDEAKKKLLEHAKKLAKEAGLDVEEVEKIFEENKNKSLSAVAAALIKYFRSKGKEEEAEAVLKKYEELKEEINKKVTEKIKELE
# B29: traf2_out_13_95_1055 (protein)
# chain: SAETAAKINEIADEALERALALLRAAQEEVADDPAASAVLAEALRLAETRGISEAIHLLREAQAADPAHAERFAALIEELEAIRREAGRRVAEVLKEEKE
# B30: traf2_out_18_64_1955 (protein)
# chain: SELDEEIDRLVDEMDERRRLRLALARALQARAAADPAWQPLLDYFHAHVNDIGAAGARRMLALLAAGAPPAELRAVMEEDLGEGRELQRRLAELLEKREK
# B31: traf2_out_18_117_1787 (protein)
# chain: MEREEIIERLKEIAEETGRAASELGKLVLEKWEELTPEEKSEAFDVLADLSEVRREAQLLIIEIEEKNLPIEEAKKRLEELEKRAEEALKRAEEKIKRIK
# B32: traf2_out_17_178_1705 (protein)
# chain: SKEEARKKISEATDKMIDLAQEAAERLLEIAEREGSLSPEELAELRRARRLGSARTTLALMRRAIPRSRSAEEVRRLVEEFEKEYRELSKIIAEELKKYE
# B33: traf2_out_13_95_1155 (protein)
# chain: SKELAEKIMEIADRMLDEALAVLDELLAAAKAAGKLEEEVARARHLAEHHSINEAIALLRELAKAHPEFKEELDAAIARLEALRREAGREVAELIKKEKE
# B34: traf2_out_13_95_1102 (protein)
# chain: SRELAEEIMKIADEMIDKANEILEELLKIAKEKGVAEEEVKEALYLAEHRSIREAIHKLKELAKEYPELKEEFEEAIEKLEKLIEEAGKKVAELIKEEKE
# B35: traf2_out_6_166_2459 (protein)
# chain: ESETLKEIREIIKELSKYSTEIIVKAFDEVAKKVDEESARILRQLKSAVEQAEKLGLDVETALTATVLGLITLGVPEETLLKLLKEVLKEAKKIAEEKEK
# B36: traf2_out_13_95_1054 (protein)
# chain: SAETAEKINEIADEALEEALALLEEARAEVADDPEASAVLDEALRLAETKGISEAIHLLEEARAADPAHAERFAALIERLRAIRREAGRKVAEVLKEAEE
# B37: traf2_out_14_166_1277 (protein)
# chain: MTPEEIERIRKIVDELEPLTDAAVARARAILDKVRDKLSPEDLARVEALLALAARNIGSSAINALREIAKIYKKAGLDEAAAAMQALADELEEKLKKLNK
# B38: traf2_out_6_156_2405 (protein)
# chain: MLEEIEEETLKEIEELIKELAAASEEKKIAYISKIAGTFYRGLQRARAAGASVEELEAFGKRVLEKTKELLDEEGLPQDVKDLILSSLNAVFDVALAEAR
# Target: T1, TRAF2, Q12933
# Test: median log2 fold change of GCK-ALFA target abundance (FLAG IP / Myc IP barcode read proportion) (log2 ratio); each designed protein is fused to an ALFA-tag nanobody in HEK293 cells to bring the named protein to FLAG-tagged glucokinase (GCK); Myc marks an untargeted standard; higher = target protein stabilised (more abundant)
# Settings: target protein: 3xFLAG-MCP-GCK-ALFA reporter; HEK293 landing pad (RPLP)
# Procedure, shortened: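 The readout is target abundance, the per-binder median log2 ratio of FLAG to Myc barcode read proportions. It came from HEK293 landing-pad cells carrying a recombined ALFA-nanobody-fused binder library, induced with 2 μg mL^−1 doxycycline and transfected with a plasmid for a FLAG-tagged target and a Myc-tagged standard. After 48 h, lysates were immunoprecipitated with anti-FLAG and anti-Myc, and circular RNA barcodes were reverse transcribed, amplified and sequenced. Each barcode needed a proportion of at least 10^−7 in both replicates and each binder at least 3 barcodes per replicate, a pseudocount of 10^−6 was added, and the replicates were pooled.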
row,Binder,median log2 fold change
1,B1,0.336
2,B2,-0.103
3,B3,0.298
4,B4,-0.574
5,B5,0.344
6,B6,-1.23
7,B7,0.137
8,B8,0.263
9,B9,-1.13
10,B10,0.0488
11,B11,-1.49
12,B12,0.0543
13,B13,-1.45
14,B14,0.444
15,B15,0.217
16,B16,-1.09
17,B17,0.112
18,B18,-0.177
19,B19,-0.184

row,Binder,median log2 fold change
1,B20,-0.0213
2,B21,-0.558
3,B22,0.0409
4,B23,0.22
5,B24,-1.17
6,B25,-0.192
7,B26,-0.0113
8,B27,0.155
9,B28,0.235
10,B29,0.257
11,B30,0.163
12,B31,0.101
13,B32,-0.521
14,B33,-0.372
15,B34,-0.486
16,B35,0.077
17,B36,0.213
18,B37,0.354
19,B38,0.151

# Reference: the supplement of paper PMC12632987
